The source of these data is publication PMC7862700, “An all-to-all approach to the identification of sequence-specific readers for epigenetic DNA modifications on cytosine”.

Holding throughout (assay): DAPPL (digital affinity profiling via proximity ligation, sequencing); 10 mM Tris-HCl pH 7.5, 50 mM NaCl, 1 mM DTT, 4% glycerol, room temperature, 30 min; GST-TFs on glutathione beads, 16-mer random dsDNA library, 0.1% formaldehyde crosslink after washing; high values mean tight binding
The target of one assay is SPI1 (Homo sapiens, UniProt P17947 1-270). As to conditions: protein: recombinant; tags: N-terminal GST; dsDNA, one strand shown. The essentials:
(§1)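 Beads coated with glutathione captured GST-fused human transcription factors that had been expressed in yeast, and the factors were then given DNA barcodes and pooled with a tag-only sample. The pools were incubated with 200 nmole of a random double-stranded 16-mer DNA library in Tris/NaCl/DTT/glycerol buffer for 30 min at room temperature, washed, crosslinked with 0.1% formaldehyde and proximity-ligated with BsaI/T4 ligase at 37 °C for 1 h. PCR amplification and Illumina NextSeq500 sequencing came last. Binding signal is each hexamer's read frequency for a factor divided by its frequency for the tag-only sample.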

Another assay concerns the target T1, FEV (Homo sapiens, UniProt Q99581 1-238).
T1 sequence: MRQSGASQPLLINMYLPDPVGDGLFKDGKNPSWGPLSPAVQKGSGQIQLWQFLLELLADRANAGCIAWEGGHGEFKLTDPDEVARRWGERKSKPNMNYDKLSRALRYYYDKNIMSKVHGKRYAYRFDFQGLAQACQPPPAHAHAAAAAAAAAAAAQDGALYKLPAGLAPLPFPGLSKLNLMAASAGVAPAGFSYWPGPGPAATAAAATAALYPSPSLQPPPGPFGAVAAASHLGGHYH
The note with it: protein: recombinant; tags: N-terminal GST; dsDNA, one strand shown. The essentials:
as §1

A further assay deals with T2, SPDEF (Homo sapiens, UniProt O95238 1-335).
T2 sequence: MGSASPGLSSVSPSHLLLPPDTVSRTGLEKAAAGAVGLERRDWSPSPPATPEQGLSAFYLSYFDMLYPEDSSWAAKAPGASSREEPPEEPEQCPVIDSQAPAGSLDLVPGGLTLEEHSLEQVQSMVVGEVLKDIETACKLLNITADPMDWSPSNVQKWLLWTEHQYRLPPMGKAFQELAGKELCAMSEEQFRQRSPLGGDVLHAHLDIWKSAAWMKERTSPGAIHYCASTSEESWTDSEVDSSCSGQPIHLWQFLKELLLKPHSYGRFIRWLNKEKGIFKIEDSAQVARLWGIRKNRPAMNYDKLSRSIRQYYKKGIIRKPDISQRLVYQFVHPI
As to conditions: protein: recombinant; tags: N-terminal GST; dsDNA, one strand shown. In short, it runs like this: as §1

The target in a further assay is CRX (Homo sapiens, UniProt O43186 1-299). The note with it: protein: recombinant; tags: N-terminal GST; dsDNA, one strand shown. In short, it runs like this: as §1
In the next assay the target is T3, ELF5 (Homo sapiens, UniProt Q9UKW6-2 1-255).
T3 sequence: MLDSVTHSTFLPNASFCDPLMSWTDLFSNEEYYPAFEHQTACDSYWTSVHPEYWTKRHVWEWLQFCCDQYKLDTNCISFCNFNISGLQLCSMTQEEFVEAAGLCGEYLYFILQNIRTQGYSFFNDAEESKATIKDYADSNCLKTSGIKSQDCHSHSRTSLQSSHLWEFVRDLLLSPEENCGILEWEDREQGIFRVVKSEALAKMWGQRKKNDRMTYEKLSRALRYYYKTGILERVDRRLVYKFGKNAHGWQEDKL
The note with it: protein: recombinant; tags: N-terminal GST; dsDNA, one strand shown. In short, it runs like this: as §1

A further assay addresses HSF1 (Homo sapiens, UniProt Q00613 1-529). As to conditions: protein: recombinant; tags: N-terminal GST; chain copies: 3; dsDNA, one strand shown. The essentials: as §1

Chain of HSF1 (Q00613 whole entry): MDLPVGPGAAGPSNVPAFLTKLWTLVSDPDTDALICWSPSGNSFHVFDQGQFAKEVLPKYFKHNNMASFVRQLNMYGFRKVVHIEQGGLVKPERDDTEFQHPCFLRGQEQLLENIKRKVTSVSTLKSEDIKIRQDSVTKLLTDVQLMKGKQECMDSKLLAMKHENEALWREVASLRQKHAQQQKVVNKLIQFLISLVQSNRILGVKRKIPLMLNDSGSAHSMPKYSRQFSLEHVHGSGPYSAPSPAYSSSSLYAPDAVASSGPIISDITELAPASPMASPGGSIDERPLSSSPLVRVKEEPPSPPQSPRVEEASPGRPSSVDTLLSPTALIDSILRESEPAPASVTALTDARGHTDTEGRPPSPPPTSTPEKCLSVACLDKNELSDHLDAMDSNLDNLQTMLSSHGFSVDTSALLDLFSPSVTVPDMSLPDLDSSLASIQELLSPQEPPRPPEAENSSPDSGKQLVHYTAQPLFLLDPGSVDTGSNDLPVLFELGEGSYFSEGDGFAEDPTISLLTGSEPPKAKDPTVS
Chain of CRX (O43186 whole entry): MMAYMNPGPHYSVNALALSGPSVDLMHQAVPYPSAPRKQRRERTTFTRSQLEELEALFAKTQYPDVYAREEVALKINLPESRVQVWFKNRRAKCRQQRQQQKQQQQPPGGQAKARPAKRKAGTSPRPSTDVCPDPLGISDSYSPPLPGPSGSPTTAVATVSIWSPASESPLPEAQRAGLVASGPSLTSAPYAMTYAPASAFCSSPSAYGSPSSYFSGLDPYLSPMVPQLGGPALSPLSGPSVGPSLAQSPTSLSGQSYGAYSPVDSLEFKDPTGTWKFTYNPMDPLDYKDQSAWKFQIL

For CGCGGC, the binding signal in the assay with SPI1 is 1.05 fold enrichment (6-mer frequency, TF over GST control); with FEV, 1.06 fold enrichment (6-mer frequency, TF over GST control); in the assay with SPDEF, 1.04 fold enrichment (6-mer frequency, TF over GST control).

For the sequence TCAGCC, the binding signal was 1.04 fold enrichment (6-mer frequency, TF over GST control) with FEV; 1.17 fold enrichment (6-mer frequency, TF over GST control) with CRX; 1.03 fold enrichment (6-mer frequency, TF over GST control) in the assay with SPDEF.

With GCCGTC, in the assay with SPDEF, the binding signal was 1.03 fold enrichment (6-mer frequency, TF over GST control).

As for AGTTTT, the binding signal with ELF5 was 1.01 fold enrichment (6-mer frequency, TF over GST control).

On to TGGCCA, for which the binding signal was 1.05 fold enrichment (6-mer frequency, TF over GST control) with SPI1 and 1.13 fold enrichment (6-mer frequency, TF over GST control) with FEV.

Regarding GTTTGT, the binding signal is 1.01 fold enrichment (6-mer frequency, TF over GST control) with SPDEF and 1.03 fold enrichment (6-mer frequency, TF over GST control) in the assay with ELF5.

For CGTACG, the binding signal with SPDEF was 1.02 fold enrichment (6-mer frequency, TF over GST control).

In the case of CCACAG, the binding signal with FEV was 1.01 fold enrichment (6-mer frequency, TF over GST control).

On to CATGGC, for which the binding signal with SPI1 was 1.04 fold enrichment (6-mer frequency, TF over GST control); in the assay with FEV, 1.04 fold enrichment (6-mer frequency, TF over GST control).

As for GTGGCA, the binding signal with SPI1 is 1.04 fold enrichment (6-mer frequency, TF over GST control); with FEV, 1.09 fold enrichment (6-mer frequency, TF over GST control).

As for ACTGTC, the binding signal with SPI1 is 1 fold enrichment (6-mer frequency, TF over GST control).

Turning to GACGAC, the binding signal with SPDEF is 1.04 fold enrichment (6-mer frequency, TF over GST control); in the assay with ELF5, 1.02 fold enrichment (6-mer frequency, TF over GST control).

For TGATTG, in the assay with SPI1, the binding signal was 1.04 fold enrichment (6-mer frequency, TF over GST control).

On to TTGACG, for which the binding signal with SPI1 is 1.04 fold enrichment (6-mer frequency, TF over GST control); with FEV it was 1.1 fold enrichment (6-mer frequency, TF over GST control); with CRX, 1.01 fold enrichment (6-mer frequency, TF over GST control); with ELF5, 1.07 fold enrichment (6-mer frequency, TF over GST control).

For GCAGCC, the binding signal with FEV was 1.03 fold enrichment (6-mer frequency, TF over GST control).

Take TCGTTA: the binding signal with CRX was 1.1 fold enrichment (6-mer frequency, TF over GST control).

For CGGCCC, the binding signal in the assay with FEV was 1 fold enrichment (6-mer frequency, TF over GST control).

Take GTCGAC: the binding signal with SPI1 was 1.08 fold enrichment (6-mer frequency, TF over GST control); in the assay with FEV, 1.02 fold enrichment (6-mer frequency, TF over GST control); with SPDEF it was 1.06 fold enrichment (6-mer frequency, TF over GST control).

For the sequence ACCGTT, the binding signal with SPDEF is 1.01 fold enrichment (6-mer frequency, TF over GST control).

For the sequence CCATGG, the binding signal with SPI1 is 1.05 fold enrichment (6-mer frequency, TF over GST control).

As to CAAGCT, in the assay with CRX, the binding signal was 1.1 fold enrichment (6-mer frequency, TF over GST control).

As for TGTGAT, the binding signal is 1.12 fold enrichment (6-mer frequency, TF over GST control) with CRX and 1.06 fold enrichment (6-mer frequency, TF over GST control) with SPDEF.

For GATACA, the binding signal with SPI1 was 1.01 fold enrichment (6-mer frequency, TF over GST control); with SPDEF it was 1.24 fold enrichment (6-mer frequency, TF over GST control); with ELF5, 1 fold enrichment (6-mer frequency, TF over GST control).

For the sequence TGTTGG, the binding signal with SPDEF is 1 fold enrichment (6-mer frequency, TF over GST control).

Consider GTGCGC, for which the binding signal with SPI1 is 1.02 fold enrichment (6-mer frequency, TF over GST control).

Consider CCTGGC, for which, in the assay with SPI1, the binding signal is 1.05 fold enrichment (6-mer frequency, TF over GST control).

Take GACTCA: in the assay with FEV, the binding signal is 1 fold enrichment (6-mer frequency, TF over GST control).

Consider AGAGAA, for which the binding signal with HSF1 is 1.36 fold enrichment (6-mer frequency, TF over GST control).

Consider TCGCGA, for which, in the assay with HSF1, the binding signal is 1.59 fold enrichment (6-mer frequency, TF over GST control).

For TCCAGT, in the assay with HSF1, the binding signal was 1.01 fold enrichment (6-mer frequency, TF over GST control).

Take AGGAAT: in the assay with HSF1, the binding signal was 1.01 fold enrichment (6-mer frequency, TF over GST control).

Take CTGGTG: the binding signal was 1.04 fold enrichment (6-mer frequency, TF over GST control) with SPI1 and 1.01 fold enrichment (6-mer frequency, TF over GST control) with SPDEF.

In the case of GAGAAT, in the assay with HSF1, the binding signal was 1.44 fold enrichment (6-mer frequency, TF over GST control).

For GGATGG, the binding signal was 1.09 fold enrichment (6-mer frequency, TF over GST control) with SPDEF and 1.03 fold enrichment (6-mer frequency, TF over GST control) with ELF5.

Turning to GACGTT, the binding signal with ELF5 is 1.01 fold enrichment (6-mer frequency, TF over GST control).

As to GAGAAA, the binding signal with HSF1 was 1.49 fold enrichment (6-mer frequency, TF over GST control).

For GCCAGA, the binding signal with HSF1 was 1.02 fold enrichment (6-mer frequency, TF over GST control).

Take CCGGTG: the binding signal was 1.35 fold enrichment (6-mer frequency, TF over GST control) in the assay with FEV and 1.13 fold enrichment (6-mer frequency, TF over GST control) with SPDEF.

Turning to GCTGGA, the binding signal with HSF1 is 1.19 fold enrichment (6-mer frequency, TF over GST control).

Regarding CAGAAG, the binding signal with HSF1 was 1.32 fold enrichment (6-mer frequency, TF over GST control).

For CGGGCT, the binding signal in the assay with FEV was 1.01 fold enrichment (6-mer frequency, TF over GST control); with SPDEF, 1.07 fold enrichment (6-mer frequency, TF over GST control).

On to ATCGAG, for which, in the assay with HSF1, the binding signal was 1.49 fold enrichment (6-mer frequency, TF over GST control).

On to GAAGGT, for which the binding signal with HSF1 was 1.14 fold enrichment (6-mer frequency, TF over GST control).

For CGCACA, the binding signal with FEV was 1.02 fold enrichment (6-mer frequency, TF over GST control); with ELF5 it was 1.04 fold enrichment (6-mer frequency, TF over GST control).

As to TCGTTG, the binding signal in the assay with SPDEF was 1.01 fold enrichment (6-mer frequency, TF over GST control).

On to AGTTGC, for which the binding signal was 1.07 fold enrichment (6-mer frequency, TF over GST control) in the assay with SPI1 and 1.02 fold enrichment (6-mer frequency, TF over GST control) with ELF5.

On to GACACT, for which the binding signal is 1.02 fold enrichment (6-mer frequency, TF over GST control) with SPI1 and 1.05 fold enrichment (6-mer frequency, TF over GST control) with ELF5.

As to CACTAG, the binding signal in the assay with SPI1 was 1.06 fold enrichment (6-mer frequency, TF over GST control); with HSF1, 1.24 fold enrichment (6-mer frequency, TF over GST control).

Regarding GGAATG, in the assay with HSF1, the binding signal is 1.25 fold enrichment (6-mer frequency, TF over GST control).

On to CTAGAG, for which, in the assay with HSF1, the binding signal is 1.58 fold enrichment (6-mer frequency, TF over GST control).

TTAGCC: the binding signal with HSF1 was 1.45 fold enrichment (6-mer frequency, TF over GST control); in the assay with CRX, 2.22 fold enrichment (6-mer frequency, TF over GST control).

In the case of GTGGAA, the binding signal with SPI1 was 1.15 fold enrichment (6-mer frequency, TF over GST control); in the assay with HSF1, 1.23 fold enrichment (6-mer frequency, TF over GST control).

In the case of CGAGTA, the binding signal in the assay with HSF1 was 1.1 fold enrichment (6-mer frequency, TF over GST control).

For TGATAA, the binding signal is 1.05 fold enrichment (6-mer frequency, TF over GST control) with SPI1; 1.2 fold enrichment (6-mer frequency, TF over GST control) with HSF1; 1.52 fold enrichment (6-mer frequency, TF over GST control) with CRX; 1.02 fold enrichment (6-mer frequency, TF over GST control) with ELF5.

In the case of TCGAGG, the binding signal with HSF1 was 1.04 fold enrichment (6-mer frequency, TF over GST control).

For the sequence AGAAGG, the binding signal with HSF1 was 1.28 fold enrichment (6-mer frequency, TF over GST control).

As to TGTAGA, the binding signal in the assay with HSF1 is 1.12 fold enrichment (6-mer frequency, TF over GST control).

Take ACTAGA: the binding signal was 2.1 fold enrichment (6-mer frequency, TF over GST control) in the assay with HSF1 and 1.16 fold enrichment (6-mer frequency, TF over GST control) with CRX.

In the case of TGGATC, the binding signal is 1.03 fold enrichment (6-mer frequency, TF over GST control) in the assay with SPI1; 1.16 fold enrichment (6-mer frequency, TF over GST control) with HSF1; 1.15 fold enrichment (6-mer frequency, TF over GST control) in the assay with CRX; 1.09 fold enrichment (6-mer frequency, TF over GST control) in the assay with SPDEF.

As for CAGACT, the binding signal with FEV is 1 fold enrichment (6-mer frequency, TF over GST control); with HSF1 it was 1.06 fold enrichment (6-mer frequency, TF over GST control).
